# Experimental data published in PubChem BioAssay (NCATS).
# Results filed as inconclusive are left out. Where a call stands in place of a potency, no number is given. Calls of active or inactive are those of the source. Unless noted, calls come from the whole dose curve; as a rule, active = well fitted curve in the direction sought with a large enough effect; inconclusive = small, poorly fitted or top-dose-only effect, or another doubt; inactive = no such curve, though single readings can be large; an effect the other way counts as inactive or inconclusive.
# What was measured:
# [1] = NS1 protein of Zika virus - qHTS assay to identify small molecule inhibitors in human HEK 293 cells (AID 1347053); note: nearly all actives have a fitted effect of over 55% in size; note: potency is the fitted concentration of half-maximal effect
# Procedure, shortened: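 HEK 293; 20 h pre-culture, 37 C/5% CO2; cpd 1 h pre-infection; ZIKV MR766, MOI = 0.5, 24 h, 37 C; TR-FRET NS1 readout (two anti-NS1 Abs); norm. to no-virus vs infected.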
# [2] = molecular target: T1, Tyrosine-protein phosphatase non-receptor type substrate 1 (Homo sapiens) + Leukocyte surface antigen CD47 (Homo sapiens) (UniProt P78324+Q08722); assay: CD47-SIRPalpha protein protein interaction - LANCE assay qHTS validation (AID 1347057; active = well fitted curve in the direction sought with a large enough effect in the signal ratio, with a control signal flat, not every such curve was filed as active; the % refers to the signal ratio; note: series mostly up to about 38 µM)
# T1 sequence (P78324 whole entry, looked up): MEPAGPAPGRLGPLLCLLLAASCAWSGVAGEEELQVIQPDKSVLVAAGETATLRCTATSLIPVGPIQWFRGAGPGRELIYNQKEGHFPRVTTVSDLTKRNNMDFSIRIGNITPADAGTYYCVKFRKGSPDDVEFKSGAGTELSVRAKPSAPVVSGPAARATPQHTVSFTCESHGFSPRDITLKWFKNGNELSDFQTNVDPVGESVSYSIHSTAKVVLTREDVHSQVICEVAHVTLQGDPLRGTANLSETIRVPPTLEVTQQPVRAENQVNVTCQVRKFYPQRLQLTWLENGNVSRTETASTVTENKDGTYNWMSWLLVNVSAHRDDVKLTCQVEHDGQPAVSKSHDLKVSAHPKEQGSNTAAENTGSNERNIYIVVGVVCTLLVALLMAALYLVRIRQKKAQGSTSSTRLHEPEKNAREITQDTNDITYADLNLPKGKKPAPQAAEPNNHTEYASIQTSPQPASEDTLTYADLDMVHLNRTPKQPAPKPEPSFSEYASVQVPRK
# T1 sequence (Q08722 whole entry, looked up): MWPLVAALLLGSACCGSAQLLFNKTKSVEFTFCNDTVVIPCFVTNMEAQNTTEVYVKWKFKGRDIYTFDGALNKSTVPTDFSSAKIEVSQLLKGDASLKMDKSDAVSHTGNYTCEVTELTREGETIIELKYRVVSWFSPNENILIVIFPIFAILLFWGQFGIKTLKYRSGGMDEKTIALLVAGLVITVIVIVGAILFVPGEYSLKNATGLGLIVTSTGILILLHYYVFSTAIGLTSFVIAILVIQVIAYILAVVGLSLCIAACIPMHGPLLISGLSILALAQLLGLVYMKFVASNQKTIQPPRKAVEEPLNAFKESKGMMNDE
# Procedure, shortened: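 First, His-tagged CD47 and Eu-labelled anti-His antibody met the compound for 30 min; next, site-specifically biotinylated SIRPalpha was added for 30 min; finally streptavidin-APC was added before reading the TR-FRET ratio.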
# [3] = molecular target: T1, Tyrosine-protein phosphatase non-receptor type substrate 1 (Homo sapiens) + Leukocyte surface antigen CD47 (Homo sapiens); assay: CD47-SIRPalpha protein protein interaction - Alpha assay qHTS validation (AID 1347059);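 note: bead proximity luminescence from CD47 binding SIRPalpha after compound preincubation with SIRPalpha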
# Procedure, shortened: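 Soluble extracellular domains: Avi-tag biotinylated SIRPalpha (25 nM) preincubated 30 min RT with compound, then 6His-CD47 (12.5 nM) 30 min; Ni-NTA acceptor and streptavidin donor beads (10 ug/mL) 30 min, AlphaScreen read. PBS pH 7.4, 0.05% IGEPAL.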
# [4] = molecular target: T1, Tyrosine-protein phosphatase non-receptor type substrate 1 (Homo sapiens) + Leukocyte surface antigen CD47 (Homo sapiens); assay: CD47-SIRPalpha protein protein interaction - HTRF assay qHTS validation (AID 1347058; active = well fitted curve in the direction sought with a large enough effect in the signal ratio, not every such curve was filed as active; the % refers to the signal ratio; note: series mostly up to about 38 µM)
# Procedure, shortened: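 TR-FRET read (Ch1/Ch2 ratio) of soluble extracellular CD47 and Avi-biotinylated SIRPalpha domains in PBS pH 7.4 with 0.05% IGEPAL; 7-point compound titration. Sequential 30 min room-temperature steps; non-biotinylated SIRPalpha as control inhibitor.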
# [5] = qHTS of pediatric cancer cell lines to identify multiple opportunities for drug repurposing: Primary screen for TC32 cells (AID 1347089); note: nearly all actives have a fitted effect of over 60% in size
# Procedure, shortened: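 A viability screen of TC32 cells was run over 48 h, with primary MIPE doses spanning 0.78 nM–46 µM and NPC doses 0.59 nM–46 µM. ATP luminescence (CellTiter-Glo) served as the read-out.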
# [6] = qHTS of pediatric cancer cell lines to identify multiple opportunities for drug repurposing: Primary screen for DAOY cells (AID 1347090); note: series mostly up to about 46 µM; nearly all actives have a fitted effect of over 55% in size
# Procedure, shortened: (§1)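 Eight- or eleven-point concentration series, 48 h treatment at 37 degrees C in growth media; readout CellTiter-Glo luminescence. Potency and efficacy were taken from the concentration-response curves.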
# [7] = qHTS of pediatric cancer cell lines to identify multiple opportunities for drug repurposing: Primary screen for SJ-GBM2 cells (AID 1347091)
# Procedure, shortened: as §1
# [8] = qHTS of pediatric cancer cell lines to identify multiple opportunities for drug repurposing: Primary screen for A673 cells (AID 1347092); note: nearly all actives have a fitted effect of over 45% in size
# Procedure, shortened: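 Titration-based qHTS on A673 cells: MIPE compounds spanned 11 points (0.78 nM to 46 µM final), NPC compounds 8 points (0.59 nM to 46 µM final). Viability after 48 h was measured by ATP luminescence.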
# [9] = qHTS of pediatric cancer cell lines to identify multiple opportunities for drug repurposing: Primary screen for SK-N-MC cells (AID 1347093); note: series mostly up to about 46 µM
# Procedure, shortened: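 Metabolically active cells were quantified by ATP-dependent luminescence (CellTiter-Glo, 15 min at room temperature) following 48 h treatment. Cells had been plated at 500-1,000 per well and settled for 5 h beforehand.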
# [10] = qHTS of pediatric cancer cell lines to identify multiple opportunities for drug repurposing: Primary screen for BT-37 cells (AID 1347094); note: series mostly up to about 57 µM
# Procedure, shortened: (§2)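 Readout: CellTiter-Glo luminescence, 48 h treatment. Controls DMSO (neutral) and bortezomib 2.3 µM final (positive). Potency and efficacy taken from primary-screen concentration-response curves.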
# [11] = qHTS of pediatric cancer cell lines to identify multiple opportunities for drug repurposing: Primary screen for NB-EBc1 cells (AID 1347095)
# Procedure, shortened: as §2
# [12] = qHTS of pediatric cancer cell lines to identify multiple opportunities for drug repurposing: Primary screen for U-2 OS cells (AID 1347096); note: nearly all actives have a fitted effect of over 50% in size
# Procedure, shortened: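 Cells (500-1,000/well) in growth media were settled 5 h at 37 degrees C, then given compounds for 48 h. Viability was read as CellTiter-Glo luminescence. Primary runs used MIPE at 11 points (0.78 nM-46 µM) and NPC at 8 points (0.59 nM-46 µM); follow-ups used 11 points.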
# [13] = molecular target: Parathyroid hormone/parathyroid hormone-related peptide receptor (Homo sapiens) (UniProt Q03431); assay: qHTS for PTHR1 Agonists: Optimization Screen against the NCGC LOPAC library (AID 1347079);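 note: GloSensor cAMP luminescence in HEK-293 GP2 cells expressing human PTHR1 with IBMX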
# Sequence of Parathyroid hormone/parathyroid hormone-related peptide receptor (Homo sapiens) (Q03431 whole entry, looked up): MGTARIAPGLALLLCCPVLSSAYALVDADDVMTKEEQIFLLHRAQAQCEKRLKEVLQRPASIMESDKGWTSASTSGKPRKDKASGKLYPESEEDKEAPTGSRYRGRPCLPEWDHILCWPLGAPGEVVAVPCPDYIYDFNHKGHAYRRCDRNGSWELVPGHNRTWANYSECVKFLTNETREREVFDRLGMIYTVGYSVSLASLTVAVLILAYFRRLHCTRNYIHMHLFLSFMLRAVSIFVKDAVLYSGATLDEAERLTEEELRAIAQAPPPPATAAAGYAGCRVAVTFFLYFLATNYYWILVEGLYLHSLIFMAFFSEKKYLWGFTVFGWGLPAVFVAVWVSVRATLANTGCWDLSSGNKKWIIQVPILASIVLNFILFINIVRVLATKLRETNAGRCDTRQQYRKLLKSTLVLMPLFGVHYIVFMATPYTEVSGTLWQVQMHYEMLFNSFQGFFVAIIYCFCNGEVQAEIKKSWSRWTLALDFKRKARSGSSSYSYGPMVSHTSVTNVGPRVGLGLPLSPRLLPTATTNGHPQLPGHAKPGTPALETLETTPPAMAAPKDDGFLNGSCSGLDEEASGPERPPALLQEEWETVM
# Procedure, shortened: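 Agonist readout: GloSensor cAMP luminescence, read after 15 min at room temperature. HEK-293-derived GP2 line carries PTHR1; compounds tested as a titration for 1 hr at 37C in presence of IBMX. M-PTH (1-15) served as control.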
structure (smiles),measurement,setting,value
Cc1cn([C@H]2CC(N=[N+]=[N-])[C@@H](CO)O2)c(=O)[nH]c1=O (stereo partly drawn),Potency,[1],inactive
same,Potency,[2],inactive
same,Potency,[3],inactive
O=C(CCSCc1ccco1)NNC(=O)N1Cc2ccccc2Oc2ccc(Cl)cc21,Potency,[1],inactive
same,Potency,[2],inactive
same,outcome,[4],inactive
same,Potency,[3],inactive
COc1ccnc2c1CCCCC2S(=O)c1nc2ccccc2[nH]1 (stereo not drawn),Potency,[1],inactive
same,Potency,[5],inactive
same,Potency,[6],inactive
same,Potency,[7],inactive
same,Potency,[8],inactive
same,Potency,[9],inactive
same,Potency,[10],inactive
same,Potency,[11],inactive
same,Potency,[12],inactive
Brc1cc2c(cc1[C@H]1Nc3ccccc3[C@H]3C=CC[C@H]31)OCO2,Potency,[1],inactive
same,Potency,[2],inactive
same,outcome,[4],inactive
same,Potency,[3],inactive
COc1cc(OC)c(/C=C2/C(=O)Nc3ccccc32)c(OC)c1,Potency,[1],inactive
same,Potency,[13],inactive
S=C(S)OC1CC2CC1C1CCCC21 (stereo not drawn),Potency,[1],inactive
same,Potency,[2],inactive
same,outcome,[4],inactive
same,Potency,[13],inactive
CC[C@H]1OC(=O)[C@H](C)C(O[C@H]2C[C@@](C)(OC)[C@@H](O)[C@H](C)O2)[C@H](C)[C@@H](OC2O[C@H](C)C[C@H](N(C)C)[C@H]2O)[C@](C)(O)C[C@@H](C)CN(C)[C@H](C)[C@@H](O)[C@]1(C)O (stereo partly drawn),Potency,[1],inactive
same,Potency,[2],inactive
same,outcome,[4],inactive
same,Potency,[3],inactive
CCCCCCCCCCCCOCCO,Potency,[1],inactive
same,Potency,[5],inactive
same,Potency,[6],inactive
same,Potency,[7],inactive
same,Potency,[8],inactive
same,Potency,[9],inactive
same,Potency,[10],inactive
same,Potency,[11],inactive
same,Potency,[12],inactive
CCCC(CCC)C(=O)OC1CC2CCC(C1)[N+]2(C)C (stereo not drawn),Potency,[1],inactive
same,Potency,[2],inactive
same,outcome,[4],inactive
same,Potency,[3],inactive
CCCCCCCCCCCCCCCCCCN(CCCCCCCCCCCCCCCCCC)CCCN(CCO)CCO,Potency,[1],inactive
same,Potency,[2],inactive
same,outcome,[4],inactive
same,Potency,[3],inactive
CN=c1nc(-c2ccccc2)n(-c2ccccc2)s1,Potency,[1],inactive
same,Potency,[2],inactive
same,outcome,[4],inactive
same,Potency,[3],inactive
same,Potency,[13],inactive
CO[C@H]1O[C@@H]2O[C@]3(C)CC[C@@H]4[C@@H](C)CC[C@H]([C@H]1C)[C@]24OO3,Potency,[1],inactive
same,Potency,[2],inactive
same,outcome,[4],inactive
same,Potency,[3],inactive
COCCOc1cc2ncnc(Cl)c2cc1OCCOC,Potency,[1],inactive
same,Potency,[2],inactive
same,outcome,[4],inactive
same,Potency,[3],inactive
C[N+]1(C)C2CC(OC(=O)[C@H](CO)c3ccccc3)CC1C1OC12 (stereo partly drawn),Potency,[1],inactive
same,Potency,[2],inactive
same,outcome,[4],inactive
same,Potency,[3],inactive
same,Potency,[13],inactive
COc1ccccc1CN[C@@H]1CCCN[C@@H]1c1ccccc1,Potency,[1],inactive
same,Potency,[2],inactive
same,outcome,[4],inactive
same,Potency,[3],inactive
CCNC(=O)[C@H]1O[C@@H](n2cnc3c(N)nc(NCCc4ccc(CCC(=O)O)cc4)nc32)[C@H](O)C1O (stereo partly drawn),Potency,[1],inactive
same,Potency,[2],inactive
same,outcome,[4],inactive
same,Potency,[3],inactive
COc1cc(OC)cc(-c2cc3cnc(N)nc3nc2NC(=O)NC(C)(C)C)c1,Potency,[1],inactive
same,Potency,[2],inactive
same,outcome,[4],inactive
same,Potency,[3],inactive
Nc1nc(OCC2CCCCC2)c2[nH]cnc2n1,Potency,[1],inactive
same,Potency,[2],inactive
same,outcome,[4],inactive
same,Potency,[3],inactive
CC[C@H]1OC(=O)[C@H](C)[C@@H](O[C@H]2C[C@@](C)(OC)[C@@H](O)[C@H](C)O2)[C@H](C)[C@@H](O[C@@H]2O[C@H](C)C[C@H](NC)[C@H]2O)[C@](C)(O)C[C@@H](C)CN(C)[C@H](C)[C@@H](O)[C@]1(C)O,Potency,[1],inactive
same,Potency,[2],inactive
same,outcome,[4],inactive
O=C1NCc2c1c1c3ccccc3[nH]c1c1[nH]c3ccccc3c21,Potency,[1],inactive
same,Potency,[2],inactive
same,outcome,[4],inactive
same,Potency,[3],inactive
O=C(c1ccc(Cl)cc1)N1CCN(c2ccc([N+](=O)[O-])c3ncccc23)CC1,Potency,[1],inactive
same,Potency,[2],inactive
same,Potency,[3],inactive
same,Potency,[13],inactive
COc1ccc(Br)cc1S(=O)(=O)NC(=O)/C=C/c1ccccc1Cc1ccc2ccccc2c1,Potency,[1],inactive
same,Potency,[2],inactive
same,outcome,[4],inactive
same,Potency,[3],inactive
CC12C(=O)OC(=O)C1(C)C1CCC2O1 (stereo not drawn),Potency,[1],3.98 µM (active)
same,Potency,[2],inactive
same,outcome,[4],inactive
same,Potency,[3],inactive
same,Potency,[13],inactive
COc1ccc(/C=C/c2nc(NCCCN(C)C)c3ccccc3n2)cc1,Potency,[1],inactive
same,Potency,[3],inactive
C#C[C@]1(O)CC[C@H]2[C@@H]3CCC4=Cc5oncc5CC4(C)[C@H]3CCC21C (stereo partly drawn),Potency,[1],inactive
same,Potency,[13],inactive
O=C(CCc1ccncc1)NNC(=O)N1Cc2ccccc2Oc2ccc(Cl)cc21,Potency,[1],inactive
same,Potency,[2],inactive
same,outcome,[4],inactive
same,Potency,[3],inactive
S=c1[nH]c(-c2ccccc2)cn1-c1ccccc1,Potency,[1],inactive
same,Potency,[2],inactive
same,outcome,[4],inactive
same,Potency,[3],inactive
COc1ccc(NC(=O)/C=C/c2ccc(Cl)cc2)cc1,Potency,[1],inactive
same,Potency,[2],inactive
same,Potency,[3],inactive
same,Potency,[13],inactive
Ic1ccc(N2CCN(Cc3c[nH]c4ncccc34)CC2)cc1,Potency,[13],inactive
O=C1CN(/N=C/c2ccc([N+](=O)[O-])o2)C(=O)N1,Potency,[1],inactive
same,Potency,[6],inactive
same,Potency,[7],inactive
same,Potency,[9],inactive
same,Potency,[10],inactive
same,Potency,[11],inactive
same,Potency,[12],inactive
O=C(O)Cc1ccc2c(c1)C(=O)c1ccccc1CO2,Potency,[1],inactive
same,Potency,[5],inactive
same,Potency,[6],inactive
same,Potency,[7],inactive
same,Potency,[8],inactive
same,Potency,[9],inactive
same,Potency,[10],inactive
same,Potency,[11],inactive
same,Potency,[12],inactive
Cc1cc2c(cc1Cl)N(C(=O)Nc1ccc(Oc3cccnc3C)nc1)CC2,Potency,[2],inactive
same,outcome,[4],inactive
same,Potency,[13],inactive
Nc1nc2ccc([N+](=O)[O-])cc2s1,Potency,[1],inactive
same,Potency,[5],inactive
same,Potency,[6],inactive
same,Potency,[7],inactive
same,Potency,[8],inactive
same,Potency,[11],inactive
